Test results reported in the OligoGym collection.

What follows are sequences tested against FPGS (assay: pooled miR-30 sensor sort-seq; sequence = guide strand). Conditions: shRNA.
Further: reference of the scale not given here.

Row | Sequence | sensor-assay potency score (higher = more potent)
1 | TTGGTCTGCGTTGCCTGTGGAT | -1.06
2 | TCGGAGGATACATTCCGTGAAG | -1.5
3 | TCTGTTGGTCTGCGTTGCCTGT | -0.767
4 | TTCCGTGAAGGCACAGGTGGAG | 0.0376
5 | TTCTGTTGGTCTGCGTTGCCTG | -0.416
6 | TCACTGTGAAGTTCTGTTGGTC | 0.188
7 | TTCACCTGCTCCAGGTAGCCGG | -1.54
8 | TGAAGAGCAAGACTCGAACCTC | -0.155
9 | TTCTCTTGGAGGAAGACGTGGA | 0.047
10 | TATAGAGGACATGAGATCTGCT | 0.932
11 | TAGAGGACATGAGATCTGCTGG | -0.333
12 | TTGATGCGGATCCGCTCCCGAA | -1.62
13 | TGAAGTTCTGTTGGTCTGCGTT | -0.752
14 | TCTTCGTCCAGGTGGTTCCAGT | -0.895
15 | TCCTTGGTCTCCTCCAGCCGGT | -1.92
16 | TAGCATTGAAGAGCAAGACTCG | -0.404
17 | TTCCTGATGATGTTGGTGCAGT | -0.727
18 | TTGCCTGTGGATGACACCTCTG | -0.989
19 | TGCCTGTGGATGACACCTCTGT | -0.547
20 | ATTGATGCGGATCCGCTCCCGA | -1.01
21 | ATACATTCCGTGAAGGCACAGG | 0.476
22 | TGTCTGAGGGTCACCCCGCTGG | -0.513
23 | TTCAGGTTGGAGCACAGTGAAG | -1.98
